The values below come from PubChem BioAssay (NCI).

About 79,000 compounds went through this panel and 15% of them were active in at least one assay; those are over-represented in the sample as a whole. Unmarked numbers belong to inactive results. Active and inactive are the calls of the source. Rule as the data show it: active = growth inhibition above about 70%; inactive = the rest.

Test [1] can be described thus: NCI Yeast Anticancer Drug Screen. Data for the rad50 strain (AID 155).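 Also: 0% = growth of vehicle-only cultures of the same strain.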 Particulars: S. cerevisiae rad50 strain growth inhibition, active compounds read high. The essentials: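 Genetically altered yeast (DNA repair pathway); compound treatment; growth inhibition vs vehicle ctrl.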
Test [2] can be described thus: NCI Yeast Anticancer Drug Screen. Data for the mec2-1 strain (AID 157). The note with it: S. cerevisiae mec2-1 strain, active compounds read high. A digest of the protocol:
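Mutant yeast (mec2-1) grown with compound; growth inhibition relative to vehicle control reported.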

Test [3] can be described thus: NCI Yeast Anticancer Drug Screen. Data for the sgs1 mgt1 strain (AID 161).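 Also: 0% = growth of cultures given vehicle only.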 The note with it: S. cerevisiae sgs1 mgt1 strain, active compounds read high. The essentials: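 Growth of a repair-deficient yeast mutant was monitored after compound treatment and expressed as inhibition relative to vehicle-treated cultures.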
Test [4] is described as follows: NCI Yeast Anticancer Drug Screen. Data for the cln2 rad14 strain (AID 165).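 Also: 0% = growth equal to vehicle treated cultures.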 The note with it: S. cerevisiae cln2 rad14 strain, active compounds read high. The essentials:
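Readout is yeast growth inhibition versus vehicle-treated controls, using a strain with cln2 and rad14 alterations exposed to compound.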

The nature of test [5]: NCI Yeast Anticancer Drug Screen. Data for the bub3 strain (AID 167). Particulars: S. cerevisiae bub3 mutant strain, active compounds read high. A digest of the protocol: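 Yeast carrying a defined mutation is treated with each compound, and growth is compared with that of vehicle-exposed cells to give inhibition.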
The nature of test [6]: NCI Yeast Anticancer Drug Screen. Data for the mlh1 rad18 strain (AID 175). Particulars: S. cerevisiae mlh1 rad18 strain growth inhibition, active compounds read high. A digest of the protocol:
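Genetically defined yeast (DNA repair-deficient) exposed to compounds; growth inhibition determined relative to vehicle.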

Where [7] appears, read: at 5.0 µM (retest, dose inferred, filed as 0.5).
Setting [8] is: at 50.0 µM (retest, dose inferred, filed as 5.0).

In the case of `CCC[CH2][Sn]([CH2]CCC)[S]CC(N)C(=O)O` (stereo not given), the growth inhibition in test [1] (setting [7]) was 63%; in test [1] (setting [8]) it was 98% (active); in test [1] (at 50.0 µM) it was 98.5% (active); in test [2] (setting [7]), 67%; in test [2] (setting [8]), 99% (active); in test [2] (at 50.0 µM) it was 98.5% (active). Moreover, the growth inhibition is 56% in test [3] (setting [7]); 95% (active) in test [3] (setting [8]); 98.1% (active) in test [3] (at 50.0 µM); 49% in test [4] (setting [7]); 98% (active) in test [4] (setting [8]); 98.1% (active) in test [4] (at 50.0 µM). The growth inhibition in test [5] (setting [7]) was 80% (active); in test [5] (setting [8]), 99% (active); in test [5] (at 50.0 µM), 98% (active); in test [6] (setting [7]), 62%; in test [6] (setting [8]) it was 98% (active); in test [6] (at 50.0 µM), 97.9% (active).

With `CCC[CH2][Sn]1([CH2]CCC)[O]CC(COc2c(Cl)cc(Cl)cc2Cl)[O]1` (stereo not given), the growth inhibition in test [1] (setting [7]) is 94% (active); in test [1] (setting [8]), 94% (active); in test [1] (at 50.0 µM), 91.2% (active); in test [2] (setting [7]), 92% (active); in test [2] (setting [8]), 92% (active); in test [2] (at 50.0 µM), 91.3% (active). Also, the growth inhibition was 97% (active) in test [3] (setting [7]); 97% (active) in test [3] (setting [8]); 90.2% (active) in test [3] (at 50.0 µM); 89% (active) in test [4] (setting [7]); 89% (active) in test [4] (setting [8]); 90% (active) in test [4] (at 50.0 µM). The growth inhibition is 89% (active) in test [5] (setting [7]), 89% (active) in test [5] (setting [8]) and 92.5% (active) in test [5] (at 50.0 µM).

As for `[Cl][Hg][c]1ccc2ccccc2c1`, the growth inhibition in test [1] (setting [7]) was 99% (active); in test [1] (setting [8]), 98% (active); in test [1] (at 50.0 µM), 85.8% (active); in test [2] (setting [7]) it was 100% (active); in test [2] (setting [8]), 97% (active); in test [2] (at 50.0 µM) it was 89.5% (active). Besides, the growth inhibition in test [3] (setting [7]) was 100% (active); in test [3] (setting [8]), 98% (active); in test [3] (at 50.0 µM), 90.9% (active); in test [4] (setting [7]), 100% (active); in test [4] (setting [8]), 97% (active); in test [4] (at 50.0 µM) it was 89.3% (active). The growth inhibition in test [5] (setting [7]) is 99% (active); in test [5] (setting [8]), 97% (active); in test [5] (at 50.0 µM) it was 88.1% (active); in test [6] (setting [7]) it was 100% (active); in test [6] (setting [8]), 97% (active).

For `CN(Cc1ccccc1)CC(O)c1cccc(I)c1` (stereo not given), the growth inhibition in test [1] (setting [7]) was -3%; in test [1] (setting [8]), 18%; in test [1] (at 50.0 µM), 49.5%; in test [2] (setting [7]), -3%; in test [2] (setting [8]), 9%; in test [2] (at 50.0 µM), 11.3%. The growth inhibition is -2% in test [3] (setting [7]); 36% in test [3] (setting [8]); 51.6% in test [3] (at 50.0 µM); 1% in test [4] (setting [7]); 11% in test [4] (setting [8]); 31.6% in test [4] (at 50.0 µM). Also, the growth inhibition in test [5] (setting [7]) is 0%; in test [5] (setting [8]), 35%; in test [5] (at 50.0 µM), 56.2%; in test [6] (setting [7]), -4%; in test [6] (setting [8]), 24%; in test [6] (at 50.0 µM), 27.2%.

Take `Cc1nnc2n1-c1ccc(Cl)cc1C(c1ccccc1)=[N+]([O-])C2`: the growth inhibition is 4% in test [1] (setting [7]); 0% in test [1] (setting [8]); -16.8% in test [1] (at 50.0 µM); -3% in test [2] (setting [7]); -9% in test [2] (setting [8]); -0.7% in test [2] (at 50.0 µM). Moreover, the growth inhibition in test [3] (setting [7]) was 1%; in test [3] (setting [8]) it was 3%; in test [3] (at 50.0 µM), 3.05%; in test [4] (setting [7]) it was 1%; in test [4] (setting [8]), 12%; in test [4] (at 50.0 µM) it was 64.7%. For the same compound, the growth inhibition was -1% in test [5] (setting [7]); -1% in test [5] (setting [8]); 7.45% in test [5] (at 50.0 µM); -3% in test [6] (setting [7]); -4% in test [6] (setting [8]); -6.2% in test [6] (at 50.0 µM).

In the case of `CC(=O)[CH-]C(C)=O.CC(=O)[CH-]C(C)=O.[O-]c1ccccc1.[O-]c1ccccc1.[Ti+4]`, the growth inhibition in test [1] (setting [7]) is 25%; in test [1] (setting [8]), 25%; in test [1] (at 50.0 µM), 40.3%; in test [2] (setting [7]), 20%; in test [2] (setting [8]), 20%; in test [2] (at 50.0 µM), 0.3%. In addition, the growth inhibition in test [3] (setting [7]) is 19%; in test [3] (setting [8]) it was 19%; in test [3] (at 50.0 µM), 11.4%; in test [4] (setting [7]), 21%; in test [4] (setting [8]), 21%; in test [4] (at 50.0 µM), 15.2%. Also, the growth inhibition in test [5] (setting [7]) is 6%; in test [5] (setting [8]), 6%; in test [5] (at 50.0 µM), 7.05%; in test [6] (setting [7]), -9%; in test [6] (setting [8]), -9%; in test [6] (at 50.0 µM), 16.9%.

For the compound `CN1CCN(c2ccc3nc(-c4ccc5nc(-c6ccc(N(C)CCCl)cc6)[nH]c5c4)[nH]c3c2)CC1`, the growth inhibition in test [1] (setting [7]) was 1%; in test [1] (setting [8]) it was 99% (active); in test [1] (at 50.0 µM), 98.4% (active); in test [2] (setting [7]) it was -10%; in test [2] (setting [8]), 99% (active); in test [2] (at 50.0 µM), 98.8% (active). The growth inhibition in test [3] (setting [7]) was -7%; in test [3] (setting [8]) it was 99% (active); in test [3] (at 50.0 µM), 98.8% (active); in test [4] (setting [7]), 47%; in test [4] (setting [8]), 99% (active); in test [4] (at 50.0 µM) it was 98.6% (active). For the same compound, the growth inhibition in test [5] (setting [7]) is -18%; in test [5] (setting [8]) it was 99% (active); in test [5] (at 50.0 µM), 98.8% (active).

On to `CCCCCCCCCCCCCCCC[N+](C)(C)CCOS(C)(=O)=O`, for which the growth inhibition in test [1] (setting [7]) was 99% (active); in test [1] (setting [8]) it was 98% (active); in test [1] (at 50.0 µM) it was 91.2% (active); in test [2] (setting [7]), 99% (active); in test [2] (setting [8]), 99% (active); in test [2] (at 50.0 µM), 90.4% (active). Moreover, the growth inhibition was 99% (active) in test [3] (setting [7]); 99% (active) in test [3] (setting [8]); 90.3% (active) in test [3] (at 50.0 µM); 93% (active) in test [4] (setting [7]); 99% (active) in test [4] (setting [8]); 86.5% (active) in test [4] (at 50.0 µM). Also, the growth inhibition in test [5] (setting [7]) is 99% (active); in test [5] (setting [8]), 99% (active); in test [5] (at 50.0 µM) it was 92.4% (active); in test [6] (setting [7]) it was 98% (active); in test [6] (setting [8]) it was 98% (active); in test [6] (at 50.0 µM), 92.3% (active).

Turning to `O=C(Cc1c2ccccc2cc2c1ccc1ccccc12)N(CCCl)CCCl`, the growth inhibition in test [1] (setting [7]) was 61%; in test [1] (setting [8]), 94% (active); in test [1] (at 50.0 µM), 98.8% (active); in test [2] (setting [7]) it was 15%; in test [2] (setting [8]), 97% (active); in test [2] (at 50.0 µM), 99.3% (active). Besides, the growth inhibition in test [3] (setting [7]) was 80% (active); in test [3] (setting [8]), 98% (active); in test [3] (at 50.0 µM) it was 99.2% (active); in test [4] (setting [7]), 5%; in test [4] (setting [8]), 95% (active); in test [4] (at 50.0 µM), 94.3% (active). Besides, the growth inhibition was 17% in test [5] (setting [7]), 97% (active) in test [5] (setting [8]) and 98.3% (active) in test [5] (at 50.0 µM).

Consider `CC(C)c1ccc(C(c2c(O)c3ccccc3oc2=O)c2c(O)c3ccccc3oc2=O)cc1`, for which the growth inhibition in test [1] (setting [7]) is 3%; in test [1] (setting [8]), 91% (active); in test [1] (at 50.0 µM), 98.5% (active); in test [2] (setting [7]), -5%; in test [2] (setting [8]), 95% (active); in test [2] (at 50.0 µM) it was 97.9% (active). Also, the growth inhibition was -10% in test [3] (setting [7]); 95% (active) in test [3] (setting [8]); 98.7% (active) in test [3] (at 50.0 µM); -4% in test [4] (setting [7]); 98% (active) in test [4] (setting [8]); 99.3% (active) in test [4] (at 50.0 µM). The growth inhibition in test [5] (setting [7]) was -9%; in test [5] (setting [8]) it was 92% (active); in test [5] (at 50.0 µM), 98.6% (active); in test [6] (setting [7]), -11%; in test [6] (setting [8]) it was 97% (active); in test [6] (at 50.0 µM) it was 98.4% (active).
